MITF primary: human MITF inhibition, primary screen. O75030. AlphaScreen MITF homodimerization, bead proximity signal. inhibition, % at 2.6 µM. hit rate 0.91% among 650,000. AID 1259374; in the data active = inhibition above about 50%;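 note: 0% = vehicle wells with protein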
Target sequence (O75030 whole entry, looked up): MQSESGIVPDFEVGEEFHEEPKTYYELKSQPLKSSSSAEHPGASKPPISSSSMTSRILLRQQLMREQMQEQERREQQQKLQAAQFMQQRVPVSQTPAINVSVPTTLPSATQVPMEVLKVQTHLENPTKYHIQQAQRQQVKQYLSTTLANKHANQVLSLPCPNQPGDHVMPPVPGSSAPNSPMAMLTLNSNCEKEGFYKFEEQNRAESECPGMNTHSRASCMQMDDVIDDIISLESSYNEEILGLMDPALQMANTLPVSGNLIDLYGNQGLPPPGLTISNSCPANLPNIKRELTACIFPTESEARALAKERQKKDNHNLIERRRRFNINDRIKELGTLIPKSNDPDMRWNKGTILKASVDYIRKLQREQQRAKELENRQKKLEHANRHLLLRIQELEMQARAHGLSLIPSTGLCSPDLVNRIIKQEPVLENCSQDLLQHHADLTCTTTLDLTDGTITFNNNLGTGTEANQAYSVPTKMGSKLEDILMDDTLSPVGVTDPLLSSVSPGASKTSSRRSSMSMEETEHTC
FBW7 activator: activators of human E3 ligase FBW7. hit rate 0.13% among 650,000. normalized activity (activation), % at 26.1 µM. Q969H0. AlphaScreen FBW7–phospho-cyclin E peptide binding, activator screen; in the data active = normalized activity above about 1.9%;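 note: purified mutant Fbw7 with reduced substrate affinity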
TEAD-YAP block: TEAD-YAP interaction inhibition; hit rate 1.4% among 640,000; inhibition, % at 9.12 µM; AID 1259422; HEK-TIYL cells, TEAD-Gal4/YAP UAS-luciferase luminescence; in the data active = inhibition above about 32%;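 note: 0% = median of test compound wells and 100% = reference inhibitor wells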
GPR151 ag: activates the human receptor GPR151. PathHunter beta-arrestin GPR151 cells, luminescence. activation, % at 11.2 µM. hit rate 1% among 650,000. AID 1508602; in the data active = activation above about 4.9%;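 note: 0% = median of compound wells and 100% = cells with positive control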
Numbers without * were called inactive. In the library only some 3.4% were active in any assay of this set; here they are far more common.

SMILES | MITF primary | FBW7 activator | TEAD-YAP block | GPR151 ag
CC(C)CC(c1nnnn1CC1CCCO1)N1CCN(c2ccc(F)cc2)CC1 (configuration not stated) | 1 | 0 | 12 | 1
CCCC(CCC(=O)Nc1ccccc1C)C(=O)O (configuration not stated) | -6 | 0 | 2 | -1
CCOC(=O)N1CCc2c(sc(NC(=O)Cc3ccccc3)c2C(N)=O)C1 | 17 | 0 | -3 | -1
CC1=C(C(=O)Nc2cccc(F)c2)C(c2ccsc2)C2=C(CC(C)(C)CC2=O)N1 (configuration not stated) | 0 | 0 | 54* | -1
O=C(CC(NCc1ccccc1)C(=O)O)Nc1cccc(Cl)c1Cl (configuration not stated) | -29 | 0 | -3 | -2
COc1ccc2c(=O)c(-c3ccccc3)coc2c1 | 2 | 0 | 29 | -9
O=C(NCc1cccc(C(F)(F)F)c1)c1ccc2nc(Br)sc2c1 | 4 | 0 | 9 | 1
O=C1CCCN1CCCNc1nc(N2CCOCC2)nc2c1ncn2-c1ccsc1 | -1 | 0 | 57* | 0
Cc1ccc(N2CC(=O)Nc3ccccc3S2(=O)=O)cc1C | 17 | 0 | 52* | 1
CN1C(/C=C/c2ccccc2Cl)=Nc2cccc3cccc1c23 | 53* | 0 | -47 | 0
CCOc1ccc2nc(NC3=NC(C)(C)CC(C)=N3)nc(C)c2c1 | -1 | 0 | 28 | -1
CCCOCCOC(=O)c1[nH]c2c(c1C)C(=O)CC(c1cc(OC)ccc1OC)C2 (configuration not stated) | -8 | 0 | 47* | 1
Cc1nc(N)sc1N=Nc1cc(C(=O)O)cc(C(=O)O)c1 | 52* | 0 | -2 | 2
C=CCOc1cc(Br)c(/C=C2\NC(=O)N(Cc3ccc(Cl)cc3)C2=O)cc1OC | 2 | 0 | -8 | 1
CCC(c1nnnn1C(C)(C)CC)N1CCN(C2CCCCC2)CC1 (configuration not stated) | 5 | 0 | 5 | 2
CCc1cccc(NC(=O)CCS(=O)(=O)c2ccc3c(c2)SCC(=O)N3)c1 | -4 | 0 | 3 | 0
O=C1NC(=Nc2ccc(O)cc2)S/C1=C\c1ccccc1F | -13 | 0 | 43* | 1
CC(=O)C1=C(c2ccc([N+](=O)[O-])cc2)N(C(C)=O)n2cnnc2S1 | -6 | 0 | 32* | 1
Cc1cc(C)c(OCCOCCNC(C)C)c(C)c1 | 41 | 0 | -3 | 2
NC(=O)c1ccccc1NC(=O)c1ccc(Br)o1 | 3 | 0 | -3 | -3
Oc1c(C(c2cccs2)N2CCN(c3ccccn3)CC2)ccc2cccnc12 (configuration not stated) | 38 | 0 | 91* | 1
CC1CCC(N2CCN(C(=O)c3ccccc3)CC2)CC1 (configuration not stated) | 43 | 0 | -11 | 1
CCN1C=C/C(=C/c2cccc[n+]2C)c2ccccc21 | -5 | 0 | 82* | 0
O=[N+]([O-])c1ccc(C=Nc2ccc(N=Cc3ccc([N+](=O)[O-])o3)cc2)o1 | 36 | 0 | 14 | 0
COc1cc(CN(C(=O)c2cccc(C)c2)C2CCS(=O)(=O)C2)cc(OC)c1OC (configuration not stated) | 5 | 0 | 9 | 0
SMILES | MITF primary | FBW7 activator | TEAD-YAP block | GPR151 ag
CC1(C)OC(=O)C(=C/C=C/c2ccco2)C(=O)O1 | 71* | 0 | 9 | 0
C=CCn1c(SCC(=O)Nc2ccc(F)cc2F)nnc1-c1ccccc1O | -7 | 0 | 48* | 0
Cc1ccc(C2=N/C(=C\c3ccc(OCc4ccc(Br)cc4)cc3)C(=O)O2)cc1 | -1 | 0 | -13 | 1
COC(=O)/C=C1\S/C(=N\N=C\c2ccc(Cl)cc2)NC1=O | 12 | 0 | 6 | -1
CC1CCc2nc(NC(=O)c3ccco3)sc2C1 (configuration not stated) | -4 | 0 | 74* | -7
O=C1CCCC2=C1C(c1cccc(O)c1)Nc1ccc(C(=O)c3ccccc3)cc1N2 (configuration not stated) | 15 | 0 | 20 | -1
CCSCCOC(=O)c1[nH]c2c(c1C)C(=O)CC(c1cccs1)C2 (configuration not stated) | 12 | 0 | 55* | -1
O=C(N/N=C/c1ccccc1)c1n[nH]c2c1CCCC2 | 8 | 0 | 69* | 0
Cc1ccc(NC(=O)CCN2C(=O)c3ccccc3S2(=O)=O)c(C)c1 | -10 | 0 | 1 | 0
O=C(COC(=O)c1ccccc1C(F)(F)F)c1ccc([N+](=O)[O-])cc1 | -10 | 0 | 38* | 0
C[n+]1ccccc1/C=C/C1=C(c2ccccc2)Oc2ccccc2O1 | 0 | 0 | 83* | 2
Cc1cc(/C=N/O)c(C)n1-c1ccc(F)cc1 | 3 | 0 | -6 | 1
CC(Sc1nnc(N)s1)C(=O)Nc1nccs1 (configuration not stated) | 8 | 0 | -10 | 2
CSc1ccccc1Nc1ncnc2c1cnn2-c1cccc(C)c1 | -11 | 0 | 60* | 0

From PubChem BioAssay
